{
  "source": "ChEMBL document CHEMBL4513216",
  "about": "“Probing the Open Global Health Chemical Diversity Library for Multistage-Active Starting Points for Next-Generation Antimalarials” (ACS Infect Dis, 2020)",
  "note": "Among all 69,000 compounds or so, about 8,600 (12%) showed an effect of 50% or more. Many of the other results were omitted from the sample, so strong results are more common in it than they were.",
  "data": [
    {"system": "Plasmodium berghei", "assay": "Screen against P. berghei liver stage (PbLuc), transformed with Luciferase, at 10uM", "assay_type": "functional, HepG2", "settings": "tested at 10 uM", "units": {"INHIBITION": "%"}, "values": [
      {"compound": "CN(C)C(=O)c1cccnc1N1CCOC(c2ccc(Cl)cc2)C1", "note": "(centres undefined)", "INHIBITION": 55},
      {"compound": "CCn1nc(C)c2nc(C)nc(N(C)Cc3ccco3)c21", "INHIBITION": 43.3},
      {"compound": "Cc1ccc(N2CCN(C3CCc4ccccc4C3)CC2)nn1", "note": "(centres undefined)", "INHIBITION": 53.9},
      {"compound": "CC(C)c1nc(CN(C)C(=O)CCc2ccc3c(c2)OCO3)cs1", "INHIBITION": 19.4},
      {"compound": "c1cc(CNCC2Cn3nncc3CO2)ccn1", "note": "(centres undefined)", "INHIBITION": 29.8},
      {"compound": "CN(C)C(=O)Cc1nc(CN2CCn3c(nnc3C3CC3)C2)cs1", "INHIBITION": 8.81},
      {"compound": "Cc1cc(N(C)C)nc(C2COCCN2Cc2csc(C)n2)n1", "note": "(centres undefined)", "INHIBITION": 39.3},
      {"compound": "CC(C)c1cc(N(C)Cc2noc(C3CCCC3)n2)n2nccc2n1", "INHIBITION": 46.4},
      {"compound": "CCS(=O)(=O)N1C[C@@H](c2cc(O)nc(C)n2)[C@H](c2ccccc2F)C1", "INHIBITION": 3.69},
      {"compound": "Cc1nc(C)n(CC2CCCN2c2ncnc3sccc23)n1", "note": "(centres undefined)", "INHIBITION": -3.81},
      {"compound": "COc1cc(N2C[C@H]3CC[C@@H](C2)N(CC2CCC2)C3=O)ncn1", "INHIBITION": 2.15},
      {"compound": "CCn1ncc(CNC(=O)c2cn(CCC3CCCCN3)nn2)c1C", "note": "(centres undefined)", "INHIBITION": 83.8},
      {"compound": "COc1ccccc1CC(=O)N1C[C@@H]2CC[C@H]1CN(Cc1cscn1)C2", "INHIBITION": 29.6},
      {"compound": "Cc1ccc2nc(C(=O)N3CCC(CCn4cccn4)CC3)cn2c1", "INHIBITION": -14.1},
      {"compound": "CCc1ccc(C(=O)N2CC[C@H](Oc3cccnc3C)[C@@H](O)CC2)cc1", "INHIBITION": 78.2},
      {"compound": "Fc1ccc(CN2Cc3nccn3CC(CN3CCOCC3)C2)cc1", "note": "(centres undefined)", "INHIBITION": 32.2},
      {"compound": "Cn1nc(CN2CCCCC2)c2c1CN(Cc1ccoc1)C2", "INHIBITION": 11.3},
      {"compound": "O=C(COCC(F)(F)C(F)F)N1CCC2(CCCN(CC3CC3)C2=O)C1", "note": "(centres undefined)", "INHIBITION": 27.8},
      {"compound": "COCCCN1C(=O)CC[C@H]2CN(c3nc4ccccc4s3)CC[C@H]21", "INHIBITION": 41.2},
      {"compound": "O=C(CN1CCS(=O)(=O)CC1)NC1CCOc2ccccc21", "note": "(centres undefined)", "INHIBITION": -22.4},
      {"compound": "COCCCN1C(=O)c2ccc(C(=O)NCCc3c[nH]cn3)cc2C1=O", "INHIBITION": 34.3},
      {"compound": "O=C1CCC(=O)N1c1nn(Cc2c(F)cccc2Cl)cc1Cl", "INHIBITION": 24.8},
      {"compound": "O=C(Cn1ccnc1)N1CC[C@H](Oc2cccc(F)c2)[C@@H](O)CC1", "INHIBITION": 13.85},
      {"compound": "O=S(=O)(NCc1ccnc(-n2ccnc2)c1)c1cncc(Cl)c1", "INHIBITION": 15.2},
      {"compound": "OC1(CNc2ccc(Br)cn2)CCC1", "INHIBITION": -28.6},
      {"compound": "c1ccc(NCc2ccsc2)c(Cn2cncn2)c1", "INHIBITION": 3.41},
      {"compound": "COCCCN(Cc1cnc(-c2ccccn2)nc1)C1CCN(C)CC1", "INHIBITION": 23.9},
      {"compound": "Fc1ccc(-c2nc(CN3CCCC3Cn3cncn3)co2)cc1F", "note": "(centres undefined)", "INHIBITION": 33.7},
      {"compound": "CCc1cc(NCc2ccccc2CN2CCCC2)n2ncnc2n1", "INHIBITION": 11.1},
      {"compound": "CCOc1cc([C@@H]2N[C@H](c3nccs3)Cc3ccsc32)ccc1OC", "INHIBITION": 25.05},
      {"compound": "CN(C)c1cc(C2CCCN(S(=O)(=O)c3cn(C)cn3)C2)ccn1", "note": "(centres undefined)", "INHIBITION": -44.2},
      {"compound": "CNC(=O)C(C)CN(C)C(=O)Nc1cc(F)cc(Br)c1", "note": "(centres undefined)", "INHIBITION": 83.3},
      {"compound": "Cc1nccn1CC1CCCN(C(=O)c2cnn(C)c2)C1", "note": "(centres undefined)", "INHIBITION": 20.4},
      {"compound": "CN1C(=O)CC(C(=O)O)C12CCN(Cc1cc(Cl)ccc1F)CC2", "note": "(centres undefined)", "INHIBITION": 50.5},
      {"compound": "Cn1ncc2c1CCCC2NCc1cccc2c1OCCCO2", "note": "(centres undefined)", "INHIBITION": 50.3},
      {"compound": "O=C(c1ccc2[nH]ccc2c1)N1Cc2nc(CN3CCCCC3)oc2C1", "INHIBITION": 50.7},
      {"compound": "Cc1c[nH]c(CN2CCCn3nc(CNS(C)(=O)=O)cc3C2)n1", "INHIBITION": 66.6},
      {"compound": "COc1cccc(NC(=O)NCc2cnn(C)c2)c1", "INHIBITION": 13},
      {"compound": "Cc1ccc(NC2CCN(C(=O)CCc3ccccc3)CC2)nn1", "INHIBITION": -26.6},
      {"compound": "Cc1noc([C@@H]2C[C@H]3CN(Cc4ccc5c(c4)OCO5)C[C@H]3O2)n1", "INHIBITION": 42.1},
      {"compound": "O=C(NCC(F)(F)F)c1ccncc1", "INHIBITION": -6.67},
      {"compound": "O=C(c1ccco1)N1CCCC2(CN(Cc3ccc(F)cc3)CCO2)C1", "note": "(centres undefined)", "INHIBITION": -1.83},
      {"compound": "O=C1NCC[C@]12CN(Cc1cccnc1)C[C@H]2c1ccccc1", "INHIBITION": -3.77},
      {"compound": "CCc1ccc2nc(NCC(O)CO)cc(C)c2c1", "note": "(centres undefined)", "INHIBITION": 50.7},
      {"compound": "O=C(C1CCOCC1)N1CC[C@H]2[C@H]1CCN2c1nncs1", "INHIBITION": 40.8},
      {"compound": "Cc1cc(CNC(=O)Cc2cccs2)ccc1S(C)(=O)=O", "INHIBITION": -3.68},
      {"compound": "O=C(NCc1ccc(-n2cncn2)nc1)c1ccc2c(c1)CCC2", "INHIBITION": -45.9},
      {"compound": "CC(C)n1cnc2c(-c3cccnc3)nc(C3CCNCC3)cc21", "INHIBITION": 55.7},
      {"compound": "CCc1ccc(CN2CCC(CNC(=O)c3ccc(C)nc3)C2)nc1", "note": "(centres undefined)", "INHIBITION": -16.8},
      {"compound": "COCCN1C(=O)CC(c2cccnc2)C12CCN(C)CC2", "note": "(centres undefined)", "INHIBITION": 27.6},
      {"compound": "O=C(Cc1ccc2c(c1)CCO2)N1CCN(c2ccncc2)CC1", "INHIBITION": 15.3},
      {"compound": "CCc1nc(-c2ccnc(N3CCNCC3)n2)no1", "INHIBITION": 29.6},
      {"compound": "CCOC1CC2(CCN(Cc3cccn3C)CC2)C1", "INHIBITION": 29},
      {"compound": "CN(Cc1ccc(Cl)c(F)c1)C(=O)c1ccncc1F", "INHIBITION": 36.2},
      {"compound": "CN(C)C(=O)c1cc2c(s1)CCN(C(=O)CCCN1CCCCC1)C2", "INHIBITION": 71.5},
      {"compound": "c1ccc(Cn2cccn2)c(CNCc2cnc(N3CCCC3)nc2)c1", "INHIBITION": 22.6},
      {"compound": "CN(C)[C@@H]1CCN(C(=O)c2ccsc2)[C@H]1Cc1cnn(C)c1", "INHIBITION": 48.3},
      {"compound": "OCC1CCCN(c2ncnc3c2Cc2ccccc2OC3)C1", "note": "(centres undefined)", "INHIBITION": 32.1},
      {"compound": "COc1cc(N2CCc3ncnc(-c4ccncc4)c3CC2)ncn1", "INHIBITION": 33},
      {"compound": "CCN1CCn2c(C)cnc2C12CCN(C(=O)COC)CC2", "INHIBITION": -6.05},
      {"compound": "Cc1ccc(-c2noc(C3CCN3C(=O)c3ccn(C)n3)n2)s1", "note": "(centres undefined)", "INHIBITION": 23.95},
      {"compound": "CC(C)Nc1cc(-c2c[nH]nc2C2CCN(C(=O)C3CC3)C2)ccn1", "note": "(centres undefined)", "INHIBITION": 87.85},
      {"compound": "Cc1cccc(-c2noc(CNC(C)Cn3cc(C)cn3)n2)c1", "note": "(centres undefined)", "INHIBITION": 25.4},
      {"compound": "Cc1ncc2c(n1)CCN(Cc1nc(Cc3ccccc3)no1)C2", "INHIBITION": -154},
      {"compound": "CN(C)C(=O)c1cnc2n1CCN(Cc1cccc(C#N)c1)C2", "INHIBITION": 33.4},
      {"compound": "CCc1noc(CN2CCC(C(=O)Nc3cnn(CC)c3)CC2)n1", "INHIBITION": 5.9},
      {"compound": "Cc1csc(C(Cc2ccsc2)NC(=O)Cn2cccnc2=O)n1", "note": "(centres undefined)", "INHIBITION": 34},
      {"compound": "Cc1ccccc1-n1cc(-c2ccnc(N[C@H](CO)C(C)C)n2)cn1", "INHIBITION": 68.2},
      {"compound": "CCc1nnc(C2Cc3ccccc3CN2Cc2cc(C)no2)o1", "note": "(centres undefined)", "INHIBITION": 58.1},
      {"compound": "O=C(O)[C@@H]1CCN(C(=O)c2cscn2)[C@@H]1c1ccc(F)cc1", "INHIBITION": -35.5},
      {"compound": "CN(C)c1cncc(C2CCN(CC(N)=O)CC2)n1", "INHIBITION": 31.6},
      {"compound": "Cc1cccc(-n2cc(CNc3ncnc4c3CCNCC4)cn2)c1", "INHIBITION": 16},
      {"compound": "c1nc(N2CCOCC2)nc2c1COCC21CCN(CC2CC2)C1", "note": "(centres undefined)", "INHIBITION": -7.59},
      {"compound": "Fc1ccc(N2CCCN(Cc3ccc(-c4cc[nH]n4)o3)CC2)cc1", "INHIBITION": 23.7}
    ]}
  ]
}
